HCMV inh = qHTS Assay for inhibitors of the human cytomegalovirus (HCMV); HFF cells, HCMV-luciferase reporter, 72 h; stronger effect = lower value; activity change, negative = inhibition, % at 57.5 µM; 410,000 tested, 4.5% active; AID 1259415, 2018; in the data active means activity change below about -60%; inconclusive means no clear call, values can overlap the other calls; inactive means above about -39%; further: on the % scale 0 is the no-effect control and ±100 the full control effect
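Steps: HFFs plated, 16 h 37C; compounds added; HCMV-luciferase added to MOI 1 PFU/cell; 72 h 37C; OneGlo reagent, 5 min room temperature; luminescence read, normalized to controls.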
HCV inhibitor = qHTS Assay for Inhibitors of Hepatitis C Virus (HCV); Huh7.5.1 HCVcc-Cre infection, luciferase reporter, 44 h; Potency, µM (doses to about 41.8 µM), inactives show top-dose activity change, negative = inhibition, hits mostly inhibitors; 340,000 tested, 3.4% active; AID 651820, 2012; active means well fitted inhibition curve with a large enough effect; inconclusive means small, poorly fitted or top-dose-only effect, or another doubt; inactive means no such curve, though single readings can be large or run the other way; further: potency means the concentration at half of the fitted maximal effect; on the % scale 0 is the no-effect control and ±100 the full control effect
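A cell-based infection assay in which seeded cells (1,000 per well) receive test compound after 4 h, are inoculated with HCVcc-Cre at approximately 0.5 moi, and are incubated 44 h before luminescence detection.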
SARS PLP yeast = qHTS of Yeast-based Assay for SARS-CoV PLP; S. cerevisiae expressing SARS-CoV PLpro, growth rescue; Potency, µM (highest dose often 32.9 µM), for inactives: at the top dose activity, positive = growth rescue, actives largely listed as activators; AID 485353, 2010; 330,000 tested, 0.19% active; calls by dose curve; further: potency means the concentration at half of the fitted maximal effect; 0% is about no effect; nearly all actives have a fitted effect of over 55% in size
Marburg entry inh = qHTS for inhibitors of binding or entry into cells for Marburg Virus; Marburg virus pseudotyped entry inhibition, cell reporter; Potency, µM (top dose mostly 37.8 µM), for the others: at the top dose activity change, negative = inhibition, most hits filed as inhibitors; 300,000 tested, 1.8% active; calls by dose curve; tested in HEK293 cells; further: potency means the concentration at half of the fitted maximal effect; on the % scale 0 is the no-effect control and ±100 the full control effect
FMDV antiviral = High Throughput Screening for Foot and Mouth Disease Virus Antivirals. Potency, µM (series often up to 57.9 µM), for inactives: at the highest dose activity change, negative = inhibition, usual class: inhibitors. 410,000 tested, 1.2% active. FMDV antiviral cell-based qHTS. AID 1159524, 2015; calls by dose curve; tested in HEK293T cells; further: read-out not given here; potency means the concentration at half of the fitted maximal effect; on the % scale 0 is the no-effect control and ±100 the full control effect; nearly all actives have a fitted effect of over 45% in size
Lassa entry inh = qHTS for Inhibitors of binding or entry into cells for Lassa Virus. Lassa virus pseudotype entry inhibition, cell reporter. Potency, µM (titrated, usually from 37.9 µM), for the others: at the highest dose activity change, negative = inhibition, hits mostly inhibitors. 300,000 tested, 1.2% active. AID 540256, 2011; calls by dose curve; tested in HEK293 cells; further: potency means the concentration at half of the fitted maximal effect; on the % scale 0 is the no-effect control and ±100 the full control effect; nearly all actives have a fitted effect of over 50% in size
* = called active by the depositor; u = inconclusive; x = no result shown; + = active, no number; [ ] = another dose, or the depositor's remark. Most compounds without a hit are left out; they make up all but 8% or so of the library.

SMILES | HCMV inh | HCV inhibitor | SARS PLP yeast | Marburg entry inh | FMDV antiviral | Lassa entry inh
CCOc1ccc(-c2cc3nc(C4CCN(C(=O)OC(C)(C)C)CC4)c(C(=O)Nc4ccc(C)cc4C)cn3n2)cc1 | -5 | x | x | u | -12% | u
Cc1nnc(SCC(=O)NN2C(=O)NC3(CCCCC3)C2=O)s1 | -62* | 32% | -3% | u | -22% | -19%
O=C(COc1ccc(C(=S)N2CCOCC2)cc1)Nc1ccccc1C(F)(F)F | -87* | u | 0% | 7%[46.1 µM] | -20% | x
CN(CC(=O)Nc1cccc(F)c1)S(=O)(=O)c1ccc2c(c1)n(C)c(=O)c(=O)n2C | 25 | x | x | 0%[46.1 µM] | 10% | 20%[46.1 µM]
OC(COc1ccc2cc(Br)ccc2c1)CN1CCCC1 (stereo not given) | -6 | 4.5µM* | -7% | 8.2µM* | -7% | 0%
CCS(=O)(=O)Nc1ccc(C2=NN(C(=O)c3ccco3)C(c3cccc(F)c3)C2)cc1 (stereo not given) | 17 | u | 0% | x | -4% | x
Cc1cccc(C)c1NC(=O)CN(C)C(=O)c1cccc(S(=O)(=O)N2CCN(c3ccccc3)CC2)c1 | -8 | x | 1% | -7% | -7% | -25%
Cc1ccc(-c2cc(C(=O)N/N=C/c3c(C)nn(C)c3C)c3ccccc3n2)cc1C | 19 | 35µM* | 2% | u | -5% | u
COc1ccc(NC(=O)O/N=C2/CCCc3ccc(OC)cc32)cc1 | -73* | 2.8µM* | -18% | u | 1% | u
CN(C)c1ccc(C(=O)Nc2nc3c(s2)CCCC3)cc1 | -67* | 11µM* | -12% | u | -64% | u
CCCCCOc1ccc(NC(=O)Cn2c(-c3cncs3)nc3ccccc32)cc1 | -64* | x | x | -8%[46.1 µM] | -8% | 10%[46.1 µM]
Nc1nc(-c2ccccc2)c(C(=O)Nc2ccccc2)s1 | -61* | -6% | -1% | x | -6% | x
CN(C)CCCNc1c2ccccc2nc2ccccc12 | -102* | 7.9µM* | -6% | 5.6µM* | -30% | u
CCCC1OC23CCCCC2C(C#N)(C(=N)O3)C1(C#N)C#N (stereo not given) | -35 | u | 6% | 0% | -8% | 4%
CC(=O)c1c(C)[nH]c(C(=O)N2CCN(c3ccc(F)cc3)CC2)c1C | -71* | -13% | 0% | 1% | -27% | 4%
CN(C)c1ccc(C(=O)OCc2ccccc2)cc1 | -22 | -16% | 4% | -1% | 66% | u
COCCN(C)C(=O)c1cnn(-c2nccc(-c3cc(OC)ccc3OC)n2)c1C | x | x | x | x | 22% | x
COc1ccc(OC)c(NC(=O)CCCc2nnc3n(C(C)C)c(=O)c4sccc4n23)c1 | 35 | x | x | x | -10% | 9%[46.1 µM]
CC(C)c1ccc(NC(=O)[C@H](Cc2c[nH]c3ccccc23)NC(=O)[C@@H]2Cc3ccccc3CN2)cc1 | x | 4.5µM* | 0% | x | 3% | x
Cn1c(=O)c2sccc2n2c(CCC(=O)N3CCN(c4ccc(F)cc4)CC3)nnc12 | x | x | x | 6%[46.1 µM] | x | -4%[46.1 µM]
CC(C)OC(=O)C[C@H](NC(=O)OC(C)(C)C)c1ccccc1 | x | x | x | -9% | x | x
Cc1nc(SCC(=O)Nc2ccc(S(=O)(=O)N3CCOCC3)cc2)c2c(C)c(C)sc2n1 | 32 | 7.1µM* | 2% | u | -21% | 1.1µM*
Oc1ccc(Br)cc1-c1nc2cnccn2c1NC1CCCC1 | u | 11µM* | -36% | u | u | -9%
CSc1ncc(Cl)c(C(=O)Nc2ccc(C)c(C)c2)n1 | 31 | u | 1% | x | 1% | x
COc1ccccc1CNCC(=O)Nc1cc(S(=O)(=O)N2CCCCC2)ccc1C | 20 | u | 1% | -29% | u | u
SMILES | HCMV inh | HCV inhibitor | SARS PLP yeast | Marburg entry inh | FMDV antiviral | Lassa entry inh
CC1CC(C)CN(C(=O)c2cccc(S(=O)(=O)N(C)c3ccccc3)c2)C1 (stereo not given) | u | 32µM* | 3% | u | 0% | u
COC(=O)c1cn(C(=O)c2ccccc2Cl)c2ccccc12 | -64* | u | -1% | u | -23% | u
CCc1ccc(OC2=NS(=O)(=O)c3ccccc32)cc1 | 13 | 11% | 1% | x | 8% | x
Cc1ccc(S(=O)(=O)CCC(=O)Nc2ccccc2Cl)cc1 | -27 | 5% | 1% | x | 18% | x
CCN(CC)CCN1c2ccccc2Sc2ccc3ccccc3c21 | u | u | -1% | 10µM* | -16% | 11%[46.1 µM]
CCCC(=O)NC(=S)Nc1ccc(Cl)cn1 | -69* | 0% | 19% | u | 65% | u
O=C(O)c1ccc(Cl)c(S(=O)(=O)N2CCCCCC2)c1 | 2 | 21% | -1% | 1% | x | 5%
CCc1cccc(N=c2c([N+](=O)[O-])nn(-c3ccc4c(c3)OCCO4)n2O)c1 | -67* | 10µM* | -3% | u | u | u
Cc1cc2c(c(=O)n1Cc1ccccc1)[C@H]1O[C@](CCCCN3C(=O)c4ccccc4C3=O)(Cc3c1ccc1ccccc31)O2 | x | x | x | -11%[14.2 µM] | x | x
Cc1c(NC(=O)C(C)Sc2ccccc2)c(=O)n(-c2ccccc2)n1C (stereo not given) | u | 8% | -7% | 1% | -8% | 2%
CCCN(CCC)C(=O)CSc1nc2ccccc2c(=O)n1Cc1ccco1 | -21 | x | x | x | -29% | -9%[46.1 µM]
CCOc1ccc(CNC(=O)c2ccc3[nH]c(C)c(C)c3c2)cc1OC | + | x | x | x | -13% | u
CC(C)(C)OC(=O)C[C@H]1C/C=C\C[C@H](CC(=O)NCCO)C(=O)N2CCC[C@@H]2COC1=O | -60* | 17% | 8% | x | -2% | x
Cc1c(C(=O)NCc2ccc3c(c2)OCO3)sc(=O)n1Cc1ccc(S(=O)(=O)N(C)C)cc1 | -30 | x | x | x | u | x
CCOc1cc(Br)cc(/C=C2\SC(=Nc3ccccc3)NC2=O)c1O | -84* | u | -2% | x | 0% | x
Cc1cc(C)nc(SCc2ccc(C(=O)NNC(=O)Nc3cccc(Cl)c3)cc2)n1 | -31 | 25µM* | -3% | u | 8% | 11µM*
Cc1cc2c(cc1C)NC(CC(=O)Nc1ccccc1SC(F)(F)F)C(=O)N2 (stereo not given) | 1 | x | x | -20%[46.1 µM] | 4% | 23%[46.1 µM]
O=[N+]([O-])/C=C/c1c(Cl)cccc1Cl | -19 | 8.9µM* | x | 10µM* | 7.9µM* | -5%
CS(=O)(=O)NCCCNc1ccc(C(F)(F)F)cc1[N+](=O)[O-] | 6 | 2% | 1% | x | -8% | x
Cc1c(Cl)cccc1NC(=S)NCCc1ccccn1 | -69* | -9% | 0% | 2%[14.2 µM] | -5% | -28%
CCNc1ncc2nc(C)c(=O)n(CCC#N)c2n1 | x | x | x | x | -18% | x
CCOC(=O)C(NC(=O)c1cccc(Cl)c1)(Nc1sc2c(c1C(N)=O)CCC2)C(F)(F)F (stereo not given) | -27 | 13µM* | 1% | -29% | u | u

Assay outcomes: PubChem, National Center for Advancing Translational Sciences (NCATS)
